Assay [1] concerns the target T1, Muscle, skeletal receptor tyrosine-protein kinase (Homo sapiens) (UniProt O15146).
T1 sequence (whole entry): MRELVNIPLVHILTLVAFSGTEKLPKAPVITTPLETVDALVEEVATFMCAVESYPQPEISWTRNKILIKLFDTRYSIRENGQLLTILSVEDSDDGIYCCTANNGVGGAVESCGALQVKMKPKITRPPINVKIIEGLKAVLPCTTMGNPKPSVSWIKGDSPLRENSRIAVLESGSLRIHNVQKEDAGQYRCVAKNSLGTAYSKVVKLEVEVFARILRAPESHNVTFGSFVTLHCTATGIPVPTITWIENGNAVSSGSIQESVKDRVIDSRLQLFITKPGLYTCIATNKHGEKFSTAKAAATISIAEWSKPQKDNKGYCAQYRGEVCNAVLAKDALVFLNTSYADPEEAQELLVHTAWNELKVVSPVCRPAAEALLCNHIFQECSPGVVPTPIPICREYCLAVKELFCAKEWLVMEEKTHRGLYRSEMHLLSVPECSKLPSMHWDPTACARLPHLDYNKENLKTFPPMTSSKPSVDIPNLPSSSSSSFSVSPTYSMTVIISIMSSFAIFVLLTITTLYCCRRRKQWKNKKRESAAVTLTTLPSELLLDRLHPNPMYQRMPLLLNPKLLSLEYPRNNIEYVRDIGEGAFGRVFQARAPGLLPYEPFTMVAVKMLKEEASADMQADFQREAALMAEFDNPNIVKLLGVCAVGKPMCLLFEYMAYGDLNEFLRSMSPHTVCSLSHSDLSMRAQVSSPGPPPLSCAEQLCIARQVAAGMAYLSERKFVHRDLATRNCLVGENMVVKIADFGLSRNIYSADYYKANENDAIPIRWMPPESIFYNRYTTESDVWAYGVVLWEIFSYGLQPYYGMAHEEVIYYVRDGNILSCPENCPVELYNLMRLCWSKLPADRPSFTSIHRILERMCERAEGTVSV
The note with it: at 1 µM.

Assay [2] has as its target T1, Muscle, skeletal receptor tyrosine-protein kinase (Homo sapiens). As to conditions: at 10 µM.
Assay [3] has as its target T2, Serine/threonine-protein kinase Nek11 (Homo sapiens) (UniProt Q8NG66).
T2 sequence (whole entry): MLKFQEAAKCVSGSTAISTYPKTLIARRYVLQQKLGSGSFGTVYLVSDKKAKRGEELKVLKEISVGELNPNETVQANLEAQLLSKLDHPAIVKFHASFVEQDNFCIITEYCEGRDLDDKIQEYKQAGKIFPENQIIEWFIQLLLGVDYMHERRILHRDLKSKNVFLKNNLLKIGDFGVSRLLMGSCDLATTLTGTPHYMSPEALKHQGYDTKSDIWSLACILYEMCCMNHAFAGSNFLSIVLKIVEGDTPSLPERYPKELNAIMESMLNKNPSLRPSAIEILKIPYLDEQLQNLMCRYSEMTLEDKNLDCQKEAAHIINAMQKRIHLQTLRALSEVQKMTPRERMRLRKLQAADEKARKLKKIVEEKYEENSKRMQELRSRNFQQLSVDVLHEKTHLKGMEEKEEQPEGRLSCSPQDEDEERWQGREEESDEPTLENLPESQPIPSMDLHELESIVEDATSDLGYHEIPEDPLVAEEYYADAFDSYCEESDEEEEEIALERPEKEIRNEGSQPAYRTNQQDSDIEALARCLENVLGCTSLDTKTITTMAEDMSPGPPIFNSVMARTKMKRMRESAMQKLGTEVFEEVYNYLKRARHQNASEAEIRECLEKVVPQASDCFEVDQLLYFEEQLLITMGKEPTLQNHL
The note with it: at 1 µM.

In assay [4] the target is T2, Serine/threonine-protein kinase Nek11 (Homo sapiens). The note with it: at 10 µM.
Assay [5] addresses T3, Serine/threonine-protein kinase Nek2 (Homo sapiens) (UniProt P51955).
T3 sequence (whole entry): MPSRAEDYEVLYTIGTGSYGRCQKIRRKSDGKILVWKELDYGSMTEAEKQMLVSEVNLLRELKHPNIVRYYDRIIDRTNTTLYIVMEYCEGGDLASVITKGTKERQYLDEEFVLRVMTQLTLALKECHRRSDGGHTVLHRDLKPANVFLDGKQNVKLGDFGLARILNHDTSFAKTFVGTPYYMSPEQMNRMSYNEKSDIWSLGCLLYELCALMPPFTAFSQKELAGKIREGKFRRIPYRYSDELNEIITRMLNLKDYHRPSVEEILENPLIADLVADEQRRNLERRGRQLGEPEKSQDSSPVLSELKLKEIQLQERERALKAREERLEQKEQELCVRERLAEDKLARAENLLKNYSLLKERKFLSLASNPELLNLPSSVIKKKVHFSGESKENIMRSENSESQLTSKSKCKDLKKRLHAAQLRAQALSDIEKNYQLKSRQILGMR
The note with it: at 1 µM.

Assay [6] deals with T3, Serine/threonine-protein kinase Nek2 (Homo sapiens). The note with it: at 10 µM.
Assay [7] concerns the target Serine/threonine-protein kinase tousled-like 2 (Homo sapiens) (UniProt Q86UE8). The note with it: at 1 µM.
Assay [8] shares this target. The note with it: at 10 µM.
The target in assay [9] is T4, Testis-specific serine/threonine-protein kinase 1 (Homo sapiens) (UniProt Q9BXA7).
T4 sequence (whole entry): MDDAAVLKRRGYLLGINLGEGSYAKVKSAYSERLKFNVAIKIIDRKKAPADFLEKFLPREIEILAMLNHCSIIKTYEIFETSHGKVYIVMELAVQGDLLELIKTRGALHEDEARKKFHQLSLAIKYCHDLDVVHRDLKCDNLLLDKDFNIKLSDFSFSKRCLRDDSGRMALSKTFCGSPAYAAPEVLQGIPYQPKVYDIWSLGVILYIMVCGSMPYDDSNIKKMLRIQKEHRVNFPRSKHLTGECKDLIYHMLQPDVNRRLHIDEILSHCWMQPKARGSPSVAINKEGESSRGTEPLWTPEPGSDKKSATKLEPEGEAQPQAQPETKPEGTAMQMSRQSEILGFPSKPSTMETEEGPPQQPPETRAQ
The note with it: at 1 µM.

Assay [10] deals with T4, Testis-specific serine/threonine-protein kinase 1 (Homo sapiens). The note with it: at 10 µM.
Assay [11] concerns the target T5, Testis-specific serine/threonine-protein kinase 2 (Homo sapiens) (UniProt Q96PF2).
T5 sequence (whole entry): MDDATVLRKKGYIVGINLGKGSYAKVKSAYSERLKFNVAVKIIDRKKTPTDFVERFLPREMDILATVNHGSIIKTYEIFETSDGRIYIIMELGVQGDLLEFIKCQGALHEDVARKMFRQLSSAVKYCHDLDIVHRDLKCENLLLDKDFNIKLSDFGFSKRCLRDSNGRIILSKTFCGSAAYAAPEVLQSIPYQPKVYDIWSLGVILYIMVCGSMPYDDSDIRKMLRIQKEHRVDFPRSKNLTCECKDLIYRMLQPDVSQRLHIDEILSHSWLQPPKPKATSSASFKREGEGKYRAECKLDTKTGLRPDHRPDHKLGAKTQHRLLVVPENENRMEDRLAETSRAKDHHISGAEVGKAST
As to conditions: at 10 µM.

Assay [12] has as its target T6, Tyrosine-protein kinase Tec (Homo sapiens) (UniProt P42680).
T6 sequence (whole entry): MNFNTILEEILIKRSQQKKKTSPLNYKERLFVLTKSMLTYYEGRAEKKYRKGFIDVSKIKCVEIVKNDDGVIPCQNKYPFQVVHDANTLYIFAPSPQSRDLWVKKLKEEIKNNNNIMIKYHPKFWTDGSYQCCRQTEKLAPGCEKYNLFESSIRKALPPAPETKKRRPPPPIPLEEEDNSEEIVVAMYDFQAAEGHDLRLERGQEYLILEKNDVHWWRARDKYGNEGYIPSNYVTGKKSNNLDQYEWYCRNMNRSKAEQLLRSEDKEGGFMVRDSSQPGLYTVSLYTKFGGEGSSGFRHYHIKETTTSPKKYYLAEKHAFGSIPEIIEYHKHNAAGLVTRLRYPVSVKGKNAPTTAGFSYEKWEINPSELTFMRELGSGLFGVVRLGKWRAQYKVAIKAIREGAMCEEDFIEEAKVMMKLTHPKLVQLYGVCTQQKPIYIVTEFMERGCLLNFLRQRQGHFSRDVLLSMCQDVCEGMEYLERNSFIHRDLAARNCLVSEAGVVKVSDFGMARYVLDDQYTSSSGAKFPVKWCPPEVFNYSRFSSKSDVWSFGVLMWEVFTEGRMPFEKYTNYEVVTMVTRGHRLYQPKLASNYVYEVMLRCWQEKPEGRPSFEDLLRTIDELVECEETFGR
The note with it: at 1 µM.

For assay [13], the target named is T6, Tyrosine-protein kinase Tec (Homo sapiens). The note with it: at 10 µM.
Assay [14] addresses Angiopoietin-1 receptor (Homo sapiens) (UniProt Q02763). As to conditions: at 1 µM.
Assay [15] shares this target. The note with it: at 10 µM.
Assay [16] addresses High affinity nerve growth factor receptor (Homo sapiens) (UniProt P04629). As to conditions: at 1 µM.
Assay [17] shares this target. The note with it: at 10 µM.
The target in assay [18] is T7, Serine/threonine-protein kinase Nek3 (Homo sapiens) (UniProt P51956).
T7 sequence (whole entry): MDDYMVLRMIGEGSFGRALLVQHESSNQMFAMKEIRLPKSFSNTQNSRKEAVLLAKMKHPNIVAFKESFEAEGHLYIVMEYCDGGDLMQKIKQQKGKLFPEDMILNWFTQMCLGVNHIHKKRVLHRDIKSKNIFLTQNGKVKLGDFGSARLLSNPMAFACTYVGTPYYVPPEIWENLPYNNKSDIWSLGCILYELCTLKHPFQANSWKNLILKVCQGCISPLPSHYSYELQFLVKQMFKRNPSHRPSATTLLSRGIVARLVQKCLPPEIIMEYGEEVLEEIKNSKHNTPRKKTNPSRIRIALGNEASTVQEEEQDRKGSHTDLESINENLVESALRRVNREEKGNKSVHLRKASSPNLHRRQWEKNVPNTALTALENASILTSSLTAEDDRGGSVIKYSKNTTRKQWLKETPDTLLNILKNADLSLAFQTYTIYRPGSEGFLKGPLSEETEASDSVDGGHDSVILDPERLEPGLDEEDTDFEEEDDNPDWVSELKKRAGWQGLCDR
The note with it: at 1 µM.

Assay [19] addresses T7, Serine/threonine-protein kinase Nek3 (Homo sapiens). The note with it: at 10 µM.
For assay [20], the target named is BDNF/NT-3 growth factors receptor (Homo sapiens) (UniProt Q16620). As to conditions: at 1 µM.
BDNF/NT-3 growth factors receptor (Homo sapiens), sequence (Q16620 32-822 limits assumed): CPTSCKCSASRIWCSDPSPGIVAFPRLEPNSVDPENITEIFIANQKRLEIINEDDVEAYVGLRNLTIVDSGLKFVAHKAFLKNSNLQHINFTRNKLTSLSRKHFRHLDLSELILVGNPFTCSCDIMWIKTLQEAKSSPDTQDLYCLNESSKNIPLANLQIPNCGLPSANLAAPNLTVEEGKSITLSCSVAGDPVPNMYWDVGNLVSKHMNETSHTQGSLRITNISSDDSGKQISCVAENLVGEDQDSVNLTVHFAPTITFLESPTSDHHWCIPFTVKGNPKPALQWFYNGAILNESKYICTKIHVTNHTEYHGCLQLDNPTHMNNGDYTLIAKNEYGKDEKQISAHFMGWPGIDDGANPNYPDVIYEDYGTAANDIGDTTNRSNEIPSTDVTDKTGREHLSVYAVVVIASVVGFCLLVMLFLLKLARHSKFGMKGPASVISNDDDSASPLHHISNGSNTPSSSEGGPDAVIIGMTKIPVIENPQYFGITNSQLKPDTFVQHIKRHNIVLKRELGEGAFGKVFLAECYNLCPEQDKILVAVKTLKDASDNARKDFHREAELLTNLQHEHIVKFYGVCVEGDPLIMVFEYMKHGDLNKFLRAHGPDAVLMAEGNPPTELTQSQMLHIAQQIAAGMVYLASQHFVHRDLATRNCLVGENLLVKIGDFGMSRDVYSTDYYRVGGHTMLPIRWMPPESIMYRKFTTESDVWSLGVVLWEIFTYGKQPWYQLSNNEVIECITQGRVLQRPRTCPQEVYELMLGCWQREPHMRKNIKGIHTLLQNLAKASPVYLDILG

From ChEMBL document CHEMBL2218924, “A broad activity screen in support of a chemogenomic map for kinase signalling research and drug discovery” (Biochem J, 2013) come the findings set out here.

Angiopoietin-1 receptor (Homo sapiens), sequence (Q02763 whole entry): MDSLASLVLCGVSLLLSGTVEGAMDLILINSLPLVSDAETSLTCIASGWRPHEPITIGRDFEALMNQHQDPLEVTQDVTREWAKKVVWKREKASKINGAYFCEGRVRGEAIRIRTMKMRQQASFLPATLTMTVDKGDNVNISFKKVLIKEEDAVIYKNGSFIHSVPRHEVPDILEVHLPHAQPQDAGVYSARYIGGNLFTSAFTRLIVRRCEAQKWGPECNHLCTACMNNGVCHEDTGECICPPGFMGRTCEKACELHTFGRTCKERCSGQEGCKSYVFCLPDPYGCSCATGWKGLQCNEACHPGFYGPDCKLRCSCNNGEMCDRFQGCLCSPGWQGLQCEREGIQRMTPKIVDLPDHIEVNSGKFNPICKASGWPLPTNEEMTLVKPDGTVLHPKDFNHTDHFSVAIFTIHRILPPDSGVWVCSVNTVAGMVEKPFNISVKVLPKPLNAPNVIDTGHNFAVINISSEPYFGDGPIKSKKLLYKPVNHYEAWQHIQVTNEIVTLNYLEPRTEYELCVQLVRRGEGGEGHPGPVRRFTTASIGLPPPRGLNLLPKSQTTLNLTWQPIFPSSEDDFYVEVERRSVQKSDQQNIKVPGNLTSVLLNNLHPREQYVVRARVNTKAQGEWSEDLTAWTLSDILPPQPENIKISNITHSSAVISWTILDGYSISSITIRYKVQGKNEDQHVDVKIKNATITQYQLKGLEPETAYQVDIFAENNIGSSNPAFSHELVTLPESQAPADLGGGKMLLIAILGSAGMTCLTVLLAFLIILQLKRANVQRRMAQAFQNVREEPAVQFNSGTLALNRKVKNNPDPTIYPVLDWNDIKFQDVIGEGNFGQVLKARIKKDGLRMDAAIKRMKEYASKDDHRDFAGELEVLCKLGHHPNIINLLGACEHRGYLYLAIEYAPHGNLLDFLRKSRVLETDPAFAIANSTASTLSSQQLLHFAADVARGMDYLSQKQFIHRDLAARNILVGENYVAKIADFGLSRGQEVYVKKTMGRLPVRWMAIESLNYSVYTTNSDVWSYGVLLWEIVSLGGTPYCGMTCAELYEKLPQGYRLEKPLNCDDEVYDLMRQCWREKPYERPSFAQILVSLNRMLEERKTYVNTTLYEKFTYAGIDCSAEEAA
High affinity nerve growth factor receptor (Homo sapiens), sequence (P04629 33-796 limits assumed): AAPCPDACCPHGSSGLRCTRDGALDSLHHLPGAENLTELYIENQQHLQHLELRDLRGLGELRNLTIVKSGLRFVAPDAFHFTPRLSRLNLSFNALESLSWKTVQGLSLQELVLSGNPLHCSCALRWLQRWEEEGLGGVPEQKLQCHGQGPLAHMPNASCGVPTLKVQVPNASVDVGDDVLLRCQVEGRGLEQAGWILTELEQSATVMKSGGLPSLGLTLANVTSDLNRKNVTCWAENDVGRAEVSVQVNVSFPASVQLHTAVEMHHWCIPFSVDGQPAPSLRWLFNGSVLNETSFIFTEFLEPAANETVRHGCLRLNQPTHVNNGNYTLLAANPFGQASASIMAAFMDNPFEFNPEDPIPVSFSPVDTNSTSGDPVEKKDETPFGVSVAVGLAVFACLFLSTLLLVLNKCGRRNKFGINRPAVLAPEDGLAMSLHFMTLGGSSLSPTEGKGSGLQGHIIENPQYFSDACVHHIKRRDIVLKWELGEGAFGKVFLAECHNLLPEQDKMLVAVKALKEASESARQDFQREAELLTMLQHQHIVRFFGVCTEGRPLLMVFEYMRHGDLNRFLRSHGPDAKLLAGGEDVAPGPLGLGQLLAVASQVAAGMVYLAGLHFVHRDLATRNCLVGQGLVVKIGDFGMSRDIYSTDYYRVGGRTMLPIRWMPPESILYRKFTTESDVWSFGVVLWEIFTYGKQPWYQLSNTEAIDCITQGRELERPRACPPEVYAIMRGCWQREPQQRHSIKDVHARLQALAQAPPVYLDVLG
Serine/threonine-protein kinase tousled-like 2 (Homo sapiens), sequence (Q86UE8 whole entry, looked up): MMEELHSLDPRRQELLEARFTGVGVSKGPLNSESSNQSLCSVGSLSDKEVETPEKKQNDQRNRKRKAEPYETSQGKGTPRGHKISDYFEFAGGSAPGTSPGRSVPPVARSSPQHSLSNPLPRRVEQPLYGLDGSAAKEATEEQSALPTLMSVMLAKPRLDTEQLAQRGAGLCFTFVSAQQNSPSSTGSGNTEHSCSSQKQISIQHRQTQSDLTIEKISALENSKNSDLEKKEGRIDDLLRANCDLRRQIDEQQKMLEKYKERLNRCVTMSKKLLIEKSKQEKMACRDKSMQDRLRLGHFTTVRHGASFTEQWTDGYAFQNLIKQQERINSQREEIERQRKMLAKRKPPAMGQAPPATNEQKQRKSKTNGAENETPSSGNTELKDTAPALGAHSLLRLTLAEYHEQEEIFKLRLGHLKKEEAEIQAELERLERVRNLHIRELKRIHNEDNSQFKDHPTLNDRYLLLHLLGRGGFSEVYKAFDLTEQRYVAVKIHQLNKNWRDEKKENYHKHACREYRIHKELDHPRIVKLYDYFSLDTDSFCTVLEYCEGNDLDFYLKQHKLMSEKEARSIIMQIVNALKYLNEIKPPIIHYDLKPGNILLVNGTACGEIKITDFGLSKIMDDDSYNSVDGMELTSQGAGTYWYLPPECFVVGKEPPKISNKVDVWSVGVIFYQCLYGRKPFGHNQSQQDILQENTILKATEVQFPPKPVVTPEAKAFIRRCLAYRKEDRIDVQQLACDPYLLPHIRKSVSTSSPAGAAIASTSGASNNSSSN

With `c1ccc(-c2n[nH]cc2-c2ccnc3ccccc23)nc1`, the residual activity in assay [1] turned out to be 105%; in [2], 79%; in assay [3], 98%; in assay [4] it was 96%; in assay [5], 82%; in assay [6] it was 101%. The residual activity in [7] amounted to 96%; in assay [8], 99%; in [9], 91%; in assay [10], 92%; in [11], 93%; in assay [12] it was 88%. For the same compound, the residual activity in assay [13] stood at 91%; in [14], 91%; in assay [15] it was 90%; in assay [16], 72%; in assay [17], 76%.

As for `Oc1ccc(Nc2nc(-c3ccc(Cl)cc3)cs2)cc1`, the residual activity in assay [1] was 112%; in assay [2], 91%; in assay [3] it was 72%; in assay [4], 40%; in assay [5], 116%; in [6] it was 97%. Further, the residual activity in [18] came to 106%; in [19], 111%; in assay [7] it was 104%; in assay [8] it was 103%; in assay [9], 110%; in assay [10], 87%. Moreover, the residual activity was determined as 105% in assay [11]; 100% in assay [12]; 78% in assay [13]; 113% in assay [14]; 131% in [15]; 108% in assay [16]. Also, the residual activity in assay [17] came out at 64%; in assay [20] it was 74%.

As to `Cc1cc(Nc2nc(-c3ccccc3)nc3ccccc23)n[nH]1`, the residual activity was found to be 21% in [1]; 4% in assay [2]; 66% in [3]; 50% in assay [4]; 66% in assay [6]; 76% in assay [18]. For the same compound, the residual activity in [19] was 78%; in assay [7] it was 62%; in assay [8], 17%; in [9], 72%; in assay [10] it was 25%; in [11], 67%. Besides, the residual activity is 38% in assay [12]; 4% in [13]; 77% in assay [14]; 6% in assay [15]; -2% in assay [16]; -1% in [17]. In addition, the residual activity in [20] was 1%.
